# Reference: the supplement of paper PMC10981050
# Where “and” joins values, the source holds several entries; their conditions need not be identical. Equal entries are not always repeated. Structures can show the parent of a compound that is named as a salt.
# How the values were obtained:
# Experiment in all cases: cell viability relative to vehicle control; higher = less cytotoxic
# Details in all cases: 10 µM
# K562 = tested on: K562
# Summary of the method: (§1)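 Mutant clones made by CRISPR editing and their isogenic wild-type counterparts, from four leukaemia lines, were exposed to a single 10 µM dose of each library compound for 48 h. The supernatant was then removed and CellTiter-Glo luminescence was read. Viability was reported as percent of the on-plate vehicle control.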
# MARIMO = tested on: MARIMO
# Summary of the method: as §1
# MOLM14 = tested on: MOLM14
# Summary of the method: as §1
# OCI-AML2 = tested on: OCI-AML2
# Summary of the method: as §1
Structure (SMILES),cell viability (K562; SRSF2 genotype: SRSF2 P95H/wt),cell viability (K562; SRSF2 genotype: SRSF2 wt/wt) [%],cell viability (MARIMO; SRSF2 genotype: SRSF2 P95H/wt) [%],cell viability (MARIMO; SRSF2 genotype: SRSF2 wt/wt) [%],cell viability (MOLM14; SRSF2 genotype: SRSF2 P95H/wt) [%],cell viability (MOLM14; SRSF2 genotype: SRSF2 wt/wt) [%],cell viability (OCI-AML2; SRSF2 genotype: P95H/wt) [%],cell viability (OCI-AML2; SRSF2 genotype: wt/wt) [%]
CS(=O)(=O)c1ccc(-c2cnc(N)c(C(=O)Nc3ccccc3)n2)cc1,108% and 109%,116,113,110,109,110,98.9,91.7
CC(C)(C)C(=O)N1N=CC[C@H]1c1ccccc1,101% and 98.4%,104,107,108,95.5,103,97.2,103
CCCc1ccc(OCC(=O)N(Cc2nc(-c3cccnc3)no2)C(C)C)cc1,87.5% and 91.9%,91.3,81.5,90.4,85.6,96,77.4,83.9
CC(C)OC(=O)CCC/C=C\C[C@@H]1[C@@H](/C=C/C(F)(F)COc2ccccc2)[C@H](O)C[C@@H]1O [Tafluprost],85.8% and 90.8%,92.1,85,96.2,89.3,97.7,90.6,95
O=C(CSc1nc2c(c(=O)n1-c1ccccc1)SCC2)Nc1ccc(-c2ccccc2)cn1,88.8% and 93.3%,92.7,100,98.2,100,96.8,93.1,103
Cn1c(=O)cc(N2CCC[C@@H](N)C2)n(Cc2cc(F)ccc2C#N)c1=O [Trelagliptin],100% and 93.3%,92.1,96.8,101,98.3,99.2,100,102
Cc1ccc(Nc2ncc3c(n2)N(C)C(=O)N(c2cc(NC(=O)c4cccc(C(F)(F)F)c4)ccc2C)C3)cn1,57.3% and 59.5%,43.1,38.1,37.4,17.9,17.5,40.8,35.2
C[C@@H](O)[C@H]1C(=O)N2C(C(=O)OCOC(=O)C(C)(C)C)=C(SC3CN(C4=NCCS4)C3)[C@H](C)[C@H]12 [Tebipenem pivoxil (L-084)],99.2% and 99.3%,90,90.5,84.3,88.7,95.2,103,97.2
"Cc1cn([C@@H]2C[C@@H](O)[C@H](CO)O2)c(=O)[nH]c1=O [Telbivudine (Sebivo, Tyzeka)]",96.7% and 104%,101,105,102,99.2,108,113,102
CNS(=O)(=O)Nc1nccc(Cc2c(C)c3ccc(Oc4ncccn4)cc3oc2=O)c1F,59.5% and 66.4%,72.2,36,36.9,44.7,30.6,37.6,40.4
O=C(O)c1ccccc1C(=O)Nc1ccc(-c2ccccc2)cc1 [Kartogenin],106% and 113%,103,105,107,106,105,105,97.9
CC1CCc2cc(F)cc3c(=O)c(C(=O)O)cn1c23 (stereo unspecified) [Flumequine],96.6% and 94.5%,97.5,95.6,104,95.1,102,96.3,107
CC1(C)CC[C@]2(NC(=O)C(C)(F)F)CC[C@]3(C)[C@H](C(=O)C=C4[C@@]5(C)C=C(C#N)C(=O)C(C)(C)[C@@H]5CC[C@]43C)[C@@H]2C1 [Omaveloxolone (RTA-408)],9.19% and 4.65%,5.62,1.12,0.48,0.3,0.25,0.23,0.32
Cc1cc(-c2nc(-c3ccc(OC(F)(F)F)cc3)no2)nn1Cc1ccnc(N2CCN(C3CC3)CC2)c1,61.8% and 46.9%,54.1,63,53.7,63.5,51.8,52.2,46.9
CC(C)=C1CC[C@@H](C)CC1=O [Pulegone],95.9% and 92.3%,93,101,95.6,98.1,96.3,96,98.7
COc1cc2c(cc1O)CC[n+]1cc3c(OC)c(OC)ccc3cc1-2 [Jatrorrhizine],91.4% and 98.7%,95.8,107,103,101,99.8,105,98.2
C[C@H](N[C@@H](CCc1ccccc1)C(=O)O)C(=O)N1CCC[C@H]1C(=O)O [Enalaprilat dihydrate],103% and 100%,100,98.7,109,102,103,99.4,108
"c1ccc2occc2c1 [2,3-Benzofuran]",105% and 91%,99.1,93.7,107,98.4,105,90.6,98.6
CC(=O)Nc1nc(C)c(-c2ccc(Cl)c(S(=O)(=O)NCCO)c2)s1,74.9% and 77.5%,81.1,38.1,38.7,32.8,37.1,12.2,24.4
O=C(Nc1cc2cc[nH]c2cn1)c1ccccc1,45.9% and 44.5%,43,43.3,45.8,49.3,51.1,38.6,39.3
CCCOC(=O)c1ccc(O)cc1 [Propylparaben],96.5% and 97.2%,101,91.3,107,98.9,105,95.6,90.1

Structure (SMILES),cell viability (K562; SRSF2 genotype: SRSF2 P95H/wt),cell viability (K562; SRSF2 genotype: SRSF2 wt/wt) [%],cell viability (MARIMO; SRSF2 genotype: SRSF2 P95H/wt) [%],cell viability (MARIMO; SRSF2 genotype: SRSF2 wt/wt) [%],cell viability (MOLM14; SRSF2 genotype: SRSF2 P95H/wt) [%],cell viability (MOLM14; SRSF2 genotype: SRSF2 wt/wt) [%],cell viability (OCI-AML2; SRSF2 genotype: P95H/wt) [%],cell viability (OCI-AML2; SRSF2 genotype: wt/wt) [%]
NC(=O)c1ccccn1 [Picolinamide],104% and 95.8%,100,103,108,101,106,92.7,110
CC(=O)Oc1c(C)c(C)c2c(c1C)CCC(C)(CCC[C@H](C)CCC[C@H](C)CCCC(C)C)O2 (stereo partly specified) [Vitamin E Acetate],105% and 103%,106,102,103,103,106,105,94.2
CCOc1ccc(Cc2cc([C@@H]3O[C@H](SC)[C@@H](O)[C@H](O)[C@H]3O)ccc2Cl)cc1 [Sotagliflozin (LX4211)],84.2% and 86%,81.4,86.3,97.3,89.7,89.5,88.6,96.9
Cc1cc([C@@H](C)Nc2ccccc2C(=O)O)c2nc(N3CCOCC3)cc(=O)n2c1,88.7% and 86.4%,89.2,66.9,66.3,49.6,48.3,49.8,56.1
O=c1cc(-c2ccc(O)cc2)oc2cc(O)c([C@@H]3O[C@H](CO)[C@@H](O)[C@H](O)[C@H]3O)c(O)c12 [Isovitexin],98.2% and 98.6%,98.3,92.1,93.6,95.1,95.9,99.7,103
CCCc1nc(C(C)(C)O)c(C(=O)OCc2oc(=O)oc2C)n1Cc1ccc(-c2ccccc2-c2nnn[nH]2)cc1 [Olmesartan medoxomil (Benicar)],105% and 103%,106,109,111,97.2,104,104,106
Cn1nnnc1SCC1=C(C(=O)O)N2C(=O)[C@@H](NC(=O)[C@H](OC=O)c3ccccc3)[C@H]2SC1 [S3638 Cefamandole (nafate).cdx],103% and 97.5%,102,97.5,103,99.4,104,97.7,97.6
CC[C@@H]([C@H](C)O)n1ncn(-c2ccc(N3CCN(c4ccc(OC[C@@H]5CO[C@@](Cn6cncn6)(c6ccc(F)cc6F)C5)cc4)CC3)cc2)c1=O [Posaconazole],55.7% and 75.6%,87,55.6,59,62.2,85.5,18.1,23.9
Cn1cncc1[C@@](N)(c1ccc(Cl)cc1)c1ccc2c(c1)c(-c1cccc(Cl)c1)cc(=O)n2C [Tipifarnib (Zarnestra)],24.9% and 31.7%,34.7,34.5,32.9,29.9,20.2,19.9,26
CC(C)CN(CC(=O)N1CCN(CC(OCc2ccc3ccccc3c2)c2ccc(Cl)cc2Cl)CC1)CC(C)C (stereo unspecified),73.4% and 83%,79.2,54.3,43.2,56.2,71,36,41.8
CC(C)(Oc1ccc(Cl)cc1)C(=O)OCCOC(=O)c1cccnc1 [Etofibrate],96% and 91.7%,95.4,93.2,100,94.7,101,83.5,77.5
O=c1cc(N2CCOCC2)oc2c(-c3ccccc3)cccc12,76.7% and 86.9%,91.8,66.6,64.8,51.5,45.6,47.5,49.4
Cc1nc2n(c(=O)c1CCN1CCC(c3noc4cc(F)ccc34)CC1)CCCC2O (stereo unspecified) [Paliperidone],84.4% and 93.4%,80.7,90.2,93.2,83.5,91.8,89,91.2
CO/N=C(\C(=O)N[C@@H]1C(=O)N2C(C(=O)O)=C(Cn3ccc(=N)n3CCO)CS[C@H]12)c1csc(N)n1 [Cefoselis sulfate],95.5% and 104%,94,92.6,98,100,101,103,96.8
CCCc1nn(C)c2c(=O)[nH]c(-c3cc(S(=O)(=O)N4CCN(C)CC4)ccc3OCC)nc12 [Sildenafil Mesylate],103% and 96.9%,103,99,108,107,103,110,105
O=C[C@H](O)[C@@H](O)[C@H](O)CO [Xylose],95% and 93.8%,96,90.4,96.1,91.8,95.2,103,88.2
Cc1cc(Nc2nc(N[C@@H](C)c3ccc(F)cc3)c(C#N)cc2F)n[nH]1,53.7% and 73%,75.5,30.6,33.4,1.75,3.5,6.13,15.8
CC(C)Cn1cnc2c(N)nc3ccccc3c21 [Imiquimod],80.9% and 85.2%,77.2,78.5,92.4,78.1,84.8,85.9,85.4
N#CN=C(NCCCCCCOc1ccc(Cl)cc1)Nc1ccncc1,26.1% and 17.5%,25.9,16.8,26.9,6.24,1.39,6.42,6.39
CC(C)Oc1ccc2c(=O)c(-c3ccccc3)coc2c1 [Ipriflavone],88.2% and 88.5%,94,85.2,88.1,110,113,71.6,75.8
Cc1ncc(COP(=O)(O)O)c(C=O)c1O [Pyridoxal 5-phosphate monohydrate],97.8% and 103%,101,91.2,107,99.2,102,101,101
